{"source": "the supplement of paper PMC11417369", "note": "± gives the standard deviation of the averaged measurements. The full ranking holds about 25,000 sequences; the median of “ln(normalized median fluorescence intensity)” is about 8.9, and the highest 2% start at about 10. The entries come from a sample that favours the highest values as a whole.", "data": [{"system": "PfAP2-LT AP2 domain (GST-tagged)", "assay": "gcPBM binding intensity (ln(normalized median fluorescence intensity)); higher = stronger DNA binding", "procedure,_shortened": "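For binding intensity, the highest Masliner-normalised natural-log median intensity across replicate spots of either probe orientation was taken. Protein bound to the array was stained with Alexa488 anti-GST antibody and scanned at 488 nm. The protein, GST-tagged P. falciparum DNA-binding domains from E. coli at about 25 μg on average, had been applied for 1 h to an Agilent 4 × 180k array of primer-extended double-stranded 36-bp intergenic genomic probes and negative controls.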", "values": [{"sequence": "AAAATGAACTCACGAGCACACACACCCATATATATA [CACACA_site8247]", "gcPBM binding intensity (ln)": "9.72 ± 0.25"}, {"sequence": "CACAAACAAAAACACACACACACACCGACAAAAATG [CACACA_site5362]", "gcPBM binding intensity (ln)": "10.24 ± 0.092"}, {"sequence": "TCTCATAGGAAACACACACACACACCCACATATATA [CACACA_site1738]", "gcPBM binding intensity (ln)": "10.1 ± 0.11"}, {"sequence": "ATAACATATTTCTTTTGTACTCAAAATAAAATTAAT [XGTACX_site2479]", "gcPBM binding intensity (ln)": "8.37 ± 0.4"}, {"sequence": "ATTATTTTATATACATGTACATATTATATATAAAAG [XGTACX_site2735]", "gcPBM binding intensity (ln)": "8.51 ± 0.42"}, {"sequence": "TAAATGTCTTCAATGAAGTGGAAATGCTGTTATATA [CACACA_negctrl_site1155]", "gcPBM binding intensity (ln)": "8.54 ± 0.31"}, {"sequence": "TATATATATTTATGTTGTACAAAATATTATTACGTA [XGTACX_site5384]", "gcPBM binding intensity (ln)": "8.57 ± 0.36"}, {"sequence": "TACAAAATGGGGAACACACACATATATAAATAAATA [CACACA_site7751]", "gcPBM binding intensity (ln)": "9.6 ± 0.63"}, {"sequence": "TATAAAAAAATATATATATATATATATATATAAATA [TGCATGCA_negctrl_site22]", "gcPBM binding intensity (ln)": "9.09 ± 0.37"}, {"sequence": "AATTAACAAAGACACACACACACACGCACAAAAAAA [CACACA_site6388]", "gcPBM binding intensity (ln)": 10.2}, {"sequence": "TTCTTAATTTAAAATTGTACTTAAGTAATACTTATG [XGTACX_site3928]", "gcPBM binding intensity (ln)": "8.49 ± 0.57"}, {"sequence": "TATATACATAAACACACACACACATATATATATATA [CACACA_site8707]", "gcPBM binding intensity (ln)": "9.89 ± 0.2"}, {"sequence": "ATAGTATACAGACACACACACACACCCATATATATA [CACACA_site1736]", "gcPBM binding intensity (ln)": "10.2 ± 0.29"}, {"sequence": "ATATATGGGGCGCAGGAAAAGAGTTTTGGAAATAAA [CACACA_negctrl_site1265]", "gcPBM binding intensity (ln)": "8.98 ± 0.55"}, {"sequence": "TATACTTTATATATTTTGTATATATATTTTTTTTAT [TGCATGCA_negctrl_site530]", "gcPBM binding intensity (ln)": "8.8 ± 0.48"}, {"sequence": "AAACAAAATGGTAACACACACATATATAAATATGTA [CACACA_site6994]", "gcPBM binding intensity (ln)": "9.38 ± 0.47"}, {"sequence": "CGTATTTATATAATTACACACCATATTATAATTATT [CACACA_site3760]", "gcPBM binding intensity (ln)": "8.84 ± 0.44"}, {"sequence": "TGAACACCCACAAATACACACAAAAAAAATAAATAA [CACACA_site248]", "gcPBM binding intensity (ln)": "9.28 ± 0.51"}, {"sequence": "AAATAACACATATATACACACATATAAATATAATAT [CACACA_site2692]", "gcPBM binding intensity (ln)": "9.29 ± 0.34"}, {"sequence": "TATATATATAGACACACACACACATATATATATATA [CACACA_site9366]", "gcPBM binding intensity (ln)": "10.02 ± 0.042"}, {"sequence": "TTAAAAAAATATAATACACACCAAAAATATGCACAT [CACACA_site5209]", "gcPBM binding intensity (ln)": "9.03 ± 0.38"}, {"sequence": "ACACATAAATGTATATATATATAAATATATGTATGT [CACACA_negctrl_site1532]", "gcPBM binding intensity (ln)": "9.12 ± 0.33"}, {"sequence": "ATTCTATTATAATACACACCCAAATATTAAAAAGAT [CACACA_site2960]", "gcPBM binding intensity (ln)": "8.99 ± 0.4"}, {"sequence": "ATTTTTATTTTATATACACACAATAATAATATAATA [CACACA_site4015]", "gcPBM binding intensity (ln)": "8.62 ± 0.36"}, {"sequence": "TACTGATCTTTCTAGGTGCGCTGCTACCATTATCGT [GTGCAC_site9538]", "gcPBM binding intensity (ln)": "8.99 ± 0.49"}, {"sequence": "CACACCACCAACAAAAGTACATACATATATATATAT [XGTACX_site5781]", "gcPBM binding intensity (ln)": "9.65 ± 0.14"}, {"sequence": "TTTAAGCAAAAACACACACACATATATATATATATA [CACACA_site349]", "gcPBM binding intensity (ln)": "10.1 ± 0.16"}, {"sequence": "TAAAATTTATAAACTACACACATATATATAGTAATA [CACACA_site3728]", "gcPBM binding intensity (ln)": "8.8 ± 0.42"}, {"sequence": "TACAGATATAAACACACACACATATATATATATATA [CACACA_site4846]", "gcPBM binding intensity (ln)": "10.05 ± 0.092"}, {"sequence": "AAATTATAATATAATACACACATAAAAAAAAAATCA [CACACA_site3634]", "gcPBM binding intensity (ln)": "9 ± 0.44"}, {"sequence": "TACACAAGGGGAAAAATATATATATATATATATATA [TGCATGCA_negctrl_site217]", "gcPBM binding intensity (ln)": "9.88 ± 0.028"}, {"sequence": "GGATTTTAATGAACACGTACATAAAATTAAATAAAT [XGTACX_site7023]", "gcPBM binding intensity (ln)": "8.73 ± 0.45"}, {"sequence": "AGCAGACACCAACACACACACATATATATATATATA [CACACA_site337]", "gcPBM binding intensity (ln)": "10.4 ± 0.13"}, {"sequence": "TATATCTCATAGTATACACACACACCCACCCACATA [CACACA_site8513]", "gcPBM binding intensity (ln)": "9.9 ± 0.23"}, {"sequence": "CCTTTCACATATAATACATGCATTATTATATATGAA [TGCATGCA_site287]", "gcPBM binding intensity (ln)": "8.7 ± 0.23"}, {"sequence": "ATAATTAACAAATACACACACACACCCCCACAAAAA [CACACA_site518]", "gcPBM binding intensity (ln)": "10.5 ± 0.26"}, {"sequence": "TACAGACATACATACACACATACATATATATATATA [CACACA_site1940]", "gcPBM binding intensity (ln)": "9.82 ± 0.34"}, {"sequence": "AAATAAAACAGACACACACACACATACACAAAAAAA [CACACA_site7753]", "gcPBM binding intensity (ln)": "10.1 ± 0.22"}, {"sequence": "AAAATATATGAAAACAGTACATATAAAAATTAAAAA [XGTACX_site2594]", "gcPBM binding intensity (ln)": "8.75 ± 0.64"}, {"sequence": "AAAAAGAAAAAAAAATGTACATAAAGTCTAATGATA [XGTACX_site4781]", "gcPBM binding intensity (ln)": "8.78 ± 0.49"}, {"sequence": "ATTATCTTATGTTATTTATTTGTCCCACATTTGTTA [TGCATGCA_negctrl_site402]", "gcPBM binding intensity (ln)": "8.91 ± 0.46"}, {"sequence": "AAAAAAAAAAAAAACACACACATATAAATATAAATA [CACACA_site6972]", "gcPBM binding intensity (ln)": "9.37 ± 0.45"}, {"sequence": "ACTAAATAAATAAATATAATATATAAATATGTATGT [TGCATGCA_negctrl_site583]", "gcPBM binding intensity (ln)": "8.78 ± 0.43"}, {"sequence": "TCTTTTTCTTGACGAGTGCAAAAATTGTGTTTGAAA", "gcPBM binding intensity (ln)": "8.48 ± 0.35"}, {"sequence": "TATATACATATATGTACACACATTACAGATGTACAT [CACACA_site966]", "gcPBM binding intensity (ln)": "9.21 ± 0.38"}, {"sequence": "TAATATATATTATTATGTACATATATTGATTCCTTG [XGTACX_site6830]", "gcPBM binding intensity (ln)": "8.85 ± 0.47"}, {"sequence": "TATAAAATAAATAACAAAAAAAATAAAATAAAAATA [TGCATGCA_negctrl_site297]", "gcPBM binding intensity (ln)": "8.6 ± 0.7"}, {"sequence": "AAAAAAAAAACATACACACACATATATATATATATG [CACACA_site1586]", "gcPBM binding intensity (ln)": "9.46 ± 0.3"}, {"sequence": "ATTTAATACAAATACACACACAAATAAATACAGATA [CACACA_site5956]", "gcPBM binding intensity (ln)": "9.47 ± 0.26"}, {"sequence": "ACATATAAATTATATACACACAATAATATATATATA [CACACA_site1384]", "gcPBM binding intensity (ln)": "9.01 ± 0.39"}, {"sequence": "GGTATACGCAAGTATACACACATATATATATATATA [CACACA_site3240]", "gcPBM binding intensity (ln)": "10.01 ± 0.042"}, {"sequence": "AATCATGCTCCGGAAAGTACATAAATAAATAAATAA [XGTACX_site1690]", "gcPBM binding intensity (ln)": "8.85 ± 0.56"}, {"sequence": "TATGATACATAATATACATGCATACACAACATTCAG [TGCATGCA_site487]", "gcPBM binding intensity (ln)": "8.94 ± 0.37"}, {"sequence": "AGTACAGACATAGACACACACACACCCATAAAAAAA [CACACA_site1515]", "gcPBM binding intensity (ln)": "9.99 ± 0.45"}, {"sequence": "TATATACATACATATACACACATATATATATATATA [CACACA_site401]", "gcPBM binding intensity (ln)": "9.72 ± 0.21"}, {"sequence": "TTTTTTTTTGTTAGTTGTACGTTAAATGAATTTACT [XGTACX_site7675]", "gcPBM binding intensity (ln)": "8.67 ± 0.57"}]}]}
